About 83,000 compounds went through this panel and 20% of them were active in at least one assay; those are over-represented in the sample as a whole.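 Cells were grown in 96-well plates and exposed to the test compound at a single concentration for 48 hours; results are reported as percent growth, with values below 10 considered active.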 Values without a mark were called inactive. The source made the active and inactive calls.
Key:
Assay in all cases: NCI-60 one-dose screen, 48 h (100 = growth as untreated, 0 = no growth, -100 = all killed)
Conditions in all cases: 10 µM unless noted
SK-MEL-2 melanoma = system: SK-MEL-2 melanoma
EKVX NSCLC = system: EKVX NSCLC
SN12C renal = system: SN12C renal
UO-31 renal = system: UO-31 renal
TK-10 renal = system: TK-10 renal
ACHN renal = system: ACHN renal
CAKI-1 renal = system: CAKI-1 renal
A498 renal = system: A498 renal
CCRF-CEM leukemia = system: CCRF-CEM leukemia
MOLT-4 leukemia = system: MOLT-4 leukemia
RPMI-8226 leukemia = system: RPMI-8226 leukemia
OVCAR-8 ovarian = system: OVCAR-8 ovarian
OVCAR-5 ovarian = system: OVCAR-5 ovarian
OVCAR-4 ovarian = system: OVCAR-4 ovarian
SK-OV-3 ovarian = system: SK-OV-3 ovarian
IGROV1 ovarian = system: IGROV1 ovarian
OVCAR-3 ovarian = system: OVCAR-3 ovarian
HS 578T breast = system: HS 578T breast
NCI/ADR-RES ovarian = system: NCI/ADR-RES ovarian

`O=C(N/N=C/c1ccc(Cl)cc1)c1ccc(C(F)(F)F)nc1Nc1cccc(C(F)(F)F)c1` was tested, and the growth (SK-MEL-2 melanoma) was 25.8%, the growth (EKVX NSCLC) was 17.7% and the growth (SN12C renal) was 4.9% (active). For the same compound, the growth (UO-31 renal) was 10%, the growth (TK-10 renal) was 26.6% and the growth (ACHN renal) was 13%. For the same compound, the growth (CAKI-1 renal) was -5.88% (active), the growth (A498 renal) was 12.6% and the growth (CCRF-CEM leukemia) was 33.9%. The growth (MOLT-4 leukemia) was 2.2% (active), the growth (RPMI-8226 leukemia) was 3.59% (active) and the growth (OVCAR-8 ovarian) was 24%. It also gave a growth (OVCAR-5 ovarian) of 28%, a growth (OVCAR-4 ovarian) of 18.6% and a growth (SK-OV-3 ovarian) of 23.8%. The growth (IGROV1 ovarian) was 21.1%, the growth (OVCAR-3 ovarian) was -45.2% (active) and the growth (HS 578T breast) was 4.32% (active). The growth (NCI/ADR-RES ovarian) was -36.2% (active).

For `COc1ccc(-n2c(N)c(-c3nc4ccccc4[nH]3)cc(C#N)c2=O)cc1`, the growth (SK-MEL-2 melanoma) was 105%, the growth (EKVX NSCLC) was 79.1% and the growth (SN12C renal) was 85%. It also gave a growth (UO-31 renal) of 77.8%, a growth (TK-10 renal) of 103% and a growth (ACHN renal) of 75.9%. For the same compound, the growth (CAKI-1 renal) was 92.3%, the growth (A498 renal) was 64% and the growth (CCRF-CEM leukemia) was 98.3%. For the same compound, the growth (MOLT-4 leukemia) was 99.3%, the growth (RPMI-8226 leukemia) was 92.3% and the growth (OVCAR-8 ovarian) was 69.8%. It also gave a growth (OVCAR-5 ovarian) of 99%, a growth (OVCAR-4 ovarian) of 77.5% and a growth (SK-OV-3 ovarian) of 111%. The growth (IGROV1 ovarian) was 103%, the growth (OVCAR-3 ovarian) was 107% and the growth (HS 578T breast) was 50.1%. For the same compound, the growth (NCI/ADR-RES ovarian) was 77.8%.

Work on `Brc1c[n+](Cc2ccc3ccccc3c2)cn1Cc1ccc2ccccc2c1` yielded a growth (SK-MEL-2 melanoma) of 17.3%, a growth (EKVX NSCLC) of 60.1% and a growth (SN12C renal) of 37.6%. For the same compound, the growth (UO-31 renal) was 77.4%, the growth (TK-10 renal) was 43.6% and the growth (ACHN renal) was 90.6%. For the same compound, the growth (CAKI-1 renal) was 38.4%, the growth (A498 renal) was -0.664% (active) and the growth (CCRF-CEM leukemia) was 5.13% (active). For the same compound, the growth (MOLT-4 leukemia) was 12.6%, the growth (RPMI-8226 leukemia) was -46.3% (active) and the growth (OVCAR-8 ovarian) was 8.2% (active). The growth (OVCAR-5 ovarian) was 46.8%, the growth (OVCAR-4 ovarian) was -13.2% (active) and the growth (SK-OV-3 ovarian) was 34.9%. The growth (IGROV1 ovarian) was -51% (active), the growth (OVCAR-3 ovarian) was -4.19% (active) and the growth (HS 578T breast) was -7.66% (active). The growth (NCI/ADR-RES ovarian) was 97.5%.

In the case of `CNc1nc2c(s1)C(c1cc(F)ccc1F)CC(=O)N2` (stereo not given), the growth (SK-MEL-2 melanoma) is reported as 61.3%, the growth (EKVX NSCLC) is reported as 97.8% and the growth (SN12C renal) is reported as 71%. The growth (UO-31 renal) was 63.9%, the growth (TK-10 renal) was 17% and the growth (ACHN renal) was 87.8%. It also gave a growth (CAKI-1 renal) of 51.5%, a growth (A498 renal) of 34.4% and a growth (CCRF-CEM leukemia) of 40%. For the same compound, the growth (MOLT-4 leukemia) was 37.3%, the growth (RPMI-8226 leukemia) was 87.3% and the growth (OVCAR-8 ovarian) was 91.3%. The growth (OVCAR-5 ovarian) was 89.7%, the growth (OVCAR-4 ovarian) was 83.2% and the growth (SK-OV-3 ovarian) was 71.9%. For the same compound, the growth (IGROV1 ovarian) was 73.7%, the growth (OVCAR-3 ovarian) was 55.6% and the growth (HS 578T breast) was 70%. For the same compound, the growth (NCI/ADR-RES ovarian) was 71.7%.

Compound `O=C(CCc1nnc(-c2c(Cl)cccc2Cl)o1)c1nc2ccccc2[nH]1` has a growth (SK-MEL-2 melanoma) of 59.4%, a growth (EKVX NSCLC) of 61% and a growth (SN12C renal) of 61.2%. It also gave a growth (UO-31 renal) of 52.1%, a growth (TK-10 renal) of 64% and a growth (ACHN renal) of 81.3%. For the same compound, the growth (CAKI-1 renal) was 59.8%, the growth (A498 renal) was 58.4% and the growth (CCRF-CEM leukemia) was 47.3%. It also gave a growth (MOLT-4 leukemia) of 20.7%, a growth (RPMI-8226 leukemia) of 30.9% and a growth (OVCAR-8 ovarian) of 57.2%. The growth (OVCAR-5 ovarian) was 81.2%, the growth (OVCAR-4 ovarian) was 58.8% and the growth (SK-OV-3 ovarian) was 64.8%. It also gave a growth (IGROV1 ovarian) of 57.6%, a growth (OVCAR-3 ovarian) of 66.4% and a growth (HS 578T breast) of 82.3%. The growth (NCI/ADR-RES ovarian) was 63.3%.

`CCOC(=O)Cn1c(=O)c2c(c3ccccc3n2C)n2nnc(-c3ccccc3)c12` was tested, and the growth (SK-MEL-2 melanoma) was 98.3%, the growth (EKVX NSCLC) was 95.1% and the growth (SN12C renal) was 118%. The growth (UO-31 renal) was 74.9%, the growth (TK-10 renal) was 120% and the growth (ACHN renal) was 97.3%. The growth (CAKI-1 renal) was 96.8%, the growth (A498 renal) was 127% and the growth (CCRF-CEM leukemia) was 282%. The growth (MOLT-4 leukemia) was 92.8%, the growth (RPMI-8226 leukemia) was 136% and the growth (OVCAR-8 ovarian) was 106%. For the same compound, the growth (OVCAR-5 ovarian) was 70.9%, the growth (OVCAR-4 ovarian) was 104% and the growth (SK-OV-3 ovarian) was 103%. For the same compound, the growth (IGROV1 ovarian) was 68.7%, the growth (OVCAR-3 ovarian) was 109% and the growth (HS 578T breast) was 107%. For the same compound, the growth (NCI/ADR-RES ovarian) was 102%.

Work on `CC(=O)OC[C@H]1OC(Sc2sc(C(=O)c3ccc(C)cc3)c(N)c2-c2nc3ccccc3s2)[C@H](OC(C)=O)[C@@H](OC(C)=O)[C@@H]1OC(C)=O` (stereo not given in full) yielded a growth (SK-MEL-2 melanoma) of 93.6%, a growth (EKVX NSCLC) of 75% and a growth (SN12C renal) of 41.9%. For the same compound, the growth (UO-31 renal) was 25.7%, the growth (TK-10 renal) was 99.3% and the growth (ACHN renal) was 23.1%. The growth (CAKI-1 renal) was 53.7%, the growth (A498 renal) was 98.9% and the growth (CCRF-CEM leukemia) was 60.5%. For the same compound, the growth (MOLT-4 leukemia) was 80%, the growth (RPMI-8226 leukemia) was 46.5% and the growth (OVCAR-8 ovarian) was 58.7%. The growth (OVCAR-5 ovarian) was 58.6%, the growth (OVCAR-4 ovarian) was -13.9% (active) and the growth (SK-OV-3 ovarian) was 89.9%. For the same compound, the growth (IGROV1 ovarian) was 48.2%, the growth (OVCAR-3 ovarian) was 59.4% and the growth (HS 578T breast) was 52.5%. For the same compound, the growth (NCI/ADR-RES ovarian) was 62.9%.

`Cc1ccc2nc(NC(=O)CSc3nc(Cl)c(C#N)c(-c4ccccc4)n3)sc2c1` was tested, and the growth (SK-MEL-2 melanoma) was 102%, the growth (EKVX NSCLC) was 102% and the growth (SN12C renal) was 98.2%. It also gave a growth (UO-31 renal) of 80.7%, a growth (TK-10 renal) of 107% and a growth (ACHN renal) of 102%. For the same compound, the growth (CAKI-1 renal) was 94.8%, the growth (A498 renal) was 102% and the growth (CCRF-CEM leukemia) was 105%. The growth (MOLT-4 leukemia) was 104%, the growth (RPMI-8226 leukemia) was 96.9% and the growth (OVCAR-8 ovarian) was 98.3%. It also gave a growth (OVCAR-5 ovarian) of 104%, a growth (OVCAR-4 ovarian) of 105% and a growth (SK-OV-3 ovarian) of 95.7%. The growth (IGROV1 ovarian) was 93.3%, the growth (OVCAR-3 ovarian) was 107% and the growth (HS 578T breast) was 95.9%. For the same compound, the growth (NCI/ADR-RES ovarian) was 102%.

`CC(=O)OC[C@H]1OC(Sc2sc(C(=O)c3ccc(Br)cc3)c(N)c2-c2nc3ccccc3s2)[C@H](OC(C)=O)[C@@H](OC(C)=O)[C@H]1OC(C)=O` (stereo not given in full) gave a growth (SK-MEL-2 melanoma) of 112%, a growth (EKVX NSCLC) of 80.5% and a growth (SN12C renal) of 95.1%. The growth (UO-31 renal) was 61.4%, the growth (TK-10 renal) was 128% and the growth (ACHN renal) was 90.5%. It also gave a growth (CAKI-1 renal) of 67.6%, a growth (A498 renal) of 36.1% and a growth (CCRF-CEM leukemia) of 85.5%. For the same compound, the growth (MOLT-4 leukemia) was 79.3%, the growth (RPMI-8226 leukemia) was 65.5% and the growth (OVCAR-8 ovarian) was 80.3%. It also gave a growth (OVCAR-5 ovarian) of 105%, a growth (OVCAR-4 ovarian) of 46.9% and a growth (SK-OV-3 ovarian) of 57.3%. The growth (IGROV1 ovarian) was 68.8%, the growth (OVCAR-3 ovarian) was 67.1% and the growth (HS 578T breast) was 95.4%. The growth (NCI/ADR-RES ovarian) was 88.4%.

In the case of `O=CN1N=C(c2ccc(Nc3ccnc4cc(Cl)ccc34)cc2)CC1c1ccccc1` (stereo not given), the growth (SK-MEL-2 melanoma) is reported as 32.6%, the growth (EKVX NSCLC) is reported as 46.2% and the growth (SN12C renal) is reported as 53.8%. It also gave a growth (UO-31 renal) of 24.1%, a growth (TK-10 renal) of 59.7% and a growth (ACHN renal) of 33.4%. The growth (CAKI-1 renal) was 38.2%, the growth (A498 renal) was 21.2% and the growth (CCRF-CEM leukemia) was 15%. The growth (MOLT-4 leukemia) was 13.8%, the growth (RPMI-8226 leukemia) was 17.2% and the growth (OVCAR-8 ovarian) was 51.8%. It also gave a growth (OVCAR-5 ovarian) of 84.1%, a growth (OVCAR-4 ovarian) of 39% and a growth (SK-OV-3 ovarian) of 41.3%. It also gave a growth (IGROV1 ovarian) of 50.2%, a growth (OVCAR-3 ovarian) of 14.6% and a growth (HS 578T breast) of 47.5%. The growth (NCI/ADR-RES ovarian) was 7.22% (active).

— PubChem BioAssay (NCI)
